# ± gives the standard deviation.
# Test system: THP-1 macrophages infected with Mycobacterium tuberculosis H37Rv
# Test: intracellular M.tb growth inhibition relative to DMSO (0) and 4 uM bedaquiline (100); higher = stronger inhibition of intracellular bacterial growth
# Details: 10 µM; 4 days
# Description: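 OICR kinase inhibitor library screened in duplicate at 10 uM against THP-1 macrophages (PMA-differentiated) infected with M. tuberculosis H37Rv-pTEC27 (tdTomato RFP), 4 days at 37 C. Rows with complete host cell loss (placeholder inhibition 0, cell loss 100) were removed.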
row,Compound,intracellular M.tb growth inhibition [%]
1,O=C1NC(=O)c2c1c1c3ccccc3[nH]c1c1[nH]c3ccccc3c21 [Arcyriaflavin A],-61.8 ± 87
2,NC(=S)N/N=C/c1coc2ccccc2c1=O.[Cl][Cu][Cl],4.45 ± 6.8
3,Cc1ccccc1-n1c(Cn2cnc3c(N)ncnc32)nc2cccc(C)c2c1=O,-13.6 ± 20
4,COC[C@H]1OC(=O)c2coc3c2[C@@]1(C)C1=C(C3=O)[C@@H]2CCC(=O)[C@@]2(C)C[C@H]1OC(C)=O [Wortmannin],-159 ± 64
5,COc1ccc2c(c1)/C(=C/c1cnc[nH]1)C(=O)N2,-99.5 ± 38
6,Cn1cc(C2=C(c3cn(C4CCN(Cc5ccccn5)CC4)c4ccccc34)C(=O)NC2=O)c2ccccc21 [Enzastaurin],-5.94 ± 8.4
7,N#C/C(=C\c1ccc(O)c(O)c1)C(N)=S,-46 ± 15
8,CC(=O)c1c(O)c(C)c(O)c(Cc2c(O)c3c(c(C(=O)/C=C/c4ccccc4)c2O)OC(C)(C)C=C3)c1O [Rottlerin],-0.827 ± 1.2
9,C/C(O)=C(\C#N)C(=O)Nc1cc(Br)ccc1Br,-33.5 ± 11

# — the supplement of paper PMC7530171
